# According to ChEMBL document CHEMBL4513216, “Probing the Open Global Health Chemical Diversity Library for Multistage-Active Starting Points for Next-Generation Antimalarials” (ACS Infect Dis, 2020):
# Among all 69,000 compounds or so, about 8,600 (12%) showed an effect of 50% or more. What follows is part of a selection rich in strong results, with near analogues and random picks from the rest.
# Test system: Plasmodium berghei
# Assay: Screen against P. berghei liver stage (PbLuc), transformed with Luciferase, at 10uM
# Format: functional, HepG2
# Conditions: tested at 10 uM
row,Compound,INHIBITION [%]
1,Cc1cc(-c2nccs2)nc(C2CCN(Cc3ccccn3)CC2)n1,23.9
2,Cc1nc(C2CCCN(C(=O)c3ccc(Cl)cn3)C2)no1 (stereo not drawn),-2.53
3,N#Cc1cccc(C(=O)N2C[C@@H]3CC[C@H]2CN(C(=O)C2CCC2)C3)c1,28.5
4,COc1cccc(CC(=O)N2CCC(c3ccn4nccc4n3)CC2)c1,23.9
5,OC[C@H]1CCCN1c1nccc(-c2cncnc2C2CCCCC2)n1,64.9
6,Cc1nc2ccccc2n1CCNCc1cccc(C#N)c1,17.5
7,COc1cccc2c(C)c(C(=O)N3CCNCC3C(N)=O)[nH]c12 (stereo not drawn),24.35
8,CN(C)C(CNC(=O)NCCc1cccc(O)c1)c1ccco1 (stereo not drawn),41.4
9,CC(C)CN1C[C@@H]2C[C@H](C(=O)NC3CCC3)[C@H](C1)O2,31.5
10,N#Cc1ccc(N2CCCN(c3nccs3)CC2)nc1,-28.2
11,Cn1ccnc1C1CCN(S(=O)(=O)c2ccc3c(c2)OCCO3)CC1,35.1
12,Cc1nc(CN(C)C2CCN(Cc3c(C)noc3C)C2)no1 (stereo not drawn),21.5
13,O=C(Cc1cccs1)N1C[C@@H]2COC[C@]2(COCc2cccnc2)C1,43.9
14,C=C(C)CN1CCN(Cc2cnc(-c3ccc(OC)cc3)nc2)CC1,44.8
15,CCc1ccc(C(=O)N2CCCn3nnc(Cn4cccn4)c3C2)cc1,52.3
16,CC(c1ccccn1)N(C)Cc1cc2cc3c(cc2[nH]c1=O)OCO3 (stereo not drawn),21.8
17,COc1ccc(-c2nnc(SC(C)C(=O)NC(C)(C)C)[nH]2)c(OC)c1 (stereo not drawn),82.5
18,Cc1noc(C)c1CN1CCC2(CC1)NC(=O)CC2c1ccncc1 (stereo not drawn),25.5
19,CCC(CNC(=O)c1ccc(Br)o1)N1CCc2ccccc2C1 (stereo not drawn),16.8
20,Cc1ccc(N2CCC(C(O)c3cccs3)CC2)nn1 (stereo not drawn),56.3
21,Cc1nn(C)c(N(C)C)c1CNCc1ccccc1Cn1cccn1,33.8
22,NC(=O)CC1CCCCN1C(=O)c1cccc(C(F)(F)F)c1 (stereo not drawn),37.4
23,CC(C)c1noc(C(C)S(=O)(=O)Cc2nc(C3CC3)no2)n1 (stereo not drawn),70
24,COCc1nc(CN2CCN(c3ccc(OC)cc3)C(=O)C2C)no1 (stereo not drawn),11
25,CC(c1ccc(F)cc1F)N1CCN(CCC(=O)NC(N)=O)CC1 (stereo not drawn),-8
26,CC(=O)N1CCC(c2nnc3ccc(C(=O)NCC(C)C)cn23)C1 (stereo not drawn),51.2
27,CC(=O)Nc1ccc(Cl)c(C(=O)N(C)C(C)c2ccncn2)c1 (stereo not drawn),32.2

row,Compound,INHIBITION [%]
1,NC(=O)CN1CCCC1c1cncc(Oc2ccc(Cl)cc2)n1 (stereo not drawn),13.5
2,Cc1csc(N2CCCN(c3cc(C)nc(C)c3C#N)CC2)n1,91.9
3,COC[C@@]12CCO[C@@H]1CCN(Cc1sccc1C)C2,34
4,N#Cc1cccc(CN2C(=O)C3(CCNCC3)Nc3ccccc32)c1,25.5
5,CCOC(=O)C1CCN(Cc2csc(-c3ccc(C)o3)n2)CC1,0.914
6,CCc1nccn1CCC(=O)N1CCN(c2ccccc2C)CC1C (stereo not drawn),66.7
7,CN(Cc1cc2n(n1)CCCN(C(=O)N1CCCC1)C2)Cc1nccs1,38.5
8,Cn1c(C2CC2)nc2c1CCN(CC(=O)Nc1ccncc1)C2,-31.5
9,CCn1cnnc1CNC(=O)N1CCOC(c2ccccc2Cl)C1 (stereo not drawn),17.5
10,Cc1noc(C)c1CN(C)c1ncnc2ccccc12,35.6
11,CN(Cc1ccc(OC(F)F)cc1)C(=O)CS(=O)(=O)c1ccc(Cl)cc1,34.7
12,Cc1cc(C)c(CNC(=O)NC2CCOCC2)c(=O)[nH]1,27.7
13,NC(=O)CN(Cc1ccc(Br)cc1)C(=O)c1cnccn1,4.22
14,CCCNC(=O)c1cc2c(s1)CCN2C(=O)CN(C)C,-25.2
15,Cc1cccc(N2CCN(CCNC(=O)C(C)n3cncn3)CC2)c1 (stereo not drawn),55.5
16,CC(C)N(Cc1ccccn1)C(=O)CN(C)C(=O)c1cccs1,12.3
17,FC1(F)CCN(Cc2ccccn2)CC12CCN(c1cccnc1)C2 (stereo not drawn),85.9
18,Cc1nnc(NC(=O)NCc2ccnc(N(C)C)c2)s1,-39.7
19,Cc1nc(NCc2nnc(C)n2C)c2c(CC(C)C)csc2n1,46.6
20,Cc1nccn1-c1ccc(C(C)NCc2cc[nH]n2)cc1 (stereo not drawn),50.8
21,COCC(=O)Nc1ccc2c(c1)CN(C(=O)c1ccco1)CC2,-45.3
22,CC(=O)N(Cc1noc(C)n1)C1CCN(Cc2c(C)noc2C)C1 (stereo not drawn),-27.8
23,Cc1c(C(=O)N2CCCC(C(=O)c3nccn3C)C2)c[nH]c(=O)c1C#N (stereo not drawn),25.1
24,CC1CCN(c2nc3cn(C4CCS(=O)(=O)C4)c(=O)c-3c[nH]2)CC1 (stereo not drawn),-16.3
25,Oc1ccc(-c2c(-c3ccccc3)ncn2C[C@H]2CCCN2)cc1,-9.17
26,O=C(NCC1(COc2cnccn2)C[C@@H](O)[C@@H](O)C1)C1CCCC1 (stereo partly drawn),-15.7
